In PubChem BioAssay (NCATS):
Values without a mark were called inactive. Results filed as inconclusive are left out. A call without a number means that no potency is given here. Activity calls are given as the source filed them. Calls come from the whole dose curve; as a rule, active = well fitted curve in the direction sought with a large enough effect; inconclusive = small, poorly fitted or top-dose-only effect, or another doubt; inactive = no such curve, though single readings can be large; an effect the other way counts as inactive or inconclusive.

Tests used:
[1] = tested on: Zika virus NS2B-NS3 protease (linked construct); assay: Primary screen NINDS Rhodamine qHTS for Zika virus inhibitors (AID 1347160); note: nearly all actives have a fitted effect of over 55% in size; note: potency is the fitted concentration of half-maximal effect
Summary of the method: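 Kinetic fluorescence (Ex 480 nm, Em 540 nm) over 15 min with 1.5 microM Rhodamine110 peptide and 25 nM linked protease.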

[2] = qHTS to identify inhibitors of the type 1 interferon - major histocompatibility complex class I in skeletal muscle: primary screen against the NCATS Pharmaceutical Collection (AID 1347407);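 note: luminescence of HiBiT knocked into endogenous HLA-B as interferon-induced MHC class I level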
Summary of the method: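 Immortalized human myoblasts (C25cl48) with HiBiT knocked into endogenous HLA-B*08:01 were stimulated with 4.0 ng/ml IFN-beta and treated with compounds ([…] top 46 uM) for 24 hrs at 37 C. HiBiT lytic luminescence read.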

[3] = qHTS to identify inhibitors of the type 1 interferon - major histocompatibility complex class I in skeletal muscle: primary screen against the NCATS Mechanism Interrogation Plate v5.0 (MIPE) Libary (AID 1347411); note: nearly all actives have a fitted effect of over 65% in size; note: potency is the fitted concentration of half-maximal effect
Summary of the method: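 Cells were genome-edited human myoblasts carrying a HiBit tag on endogenous HLA-B. They were treated with IFN-beta (4.0 ng/ml) and titrated compounds (top 46 uM) for 24 hrs before lytic HiBiT detection.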

[4] = molecular target: Protein phosphatase 1D (Homo sapiens) (UniProt O15297); assay: RapidFire Mass Spectrometry qHTS Assay for Modulators of WT P53-Induced Phosphatase 1 (WIP1) (AID 1347424);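 note: amount of dephosphorylated VEPPL-S-QETFS peptide product formed by WIP1; series mostly up to about 63 µM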
Chain of Protein phosphatase 1D (Homo sapiens) (O15297 whole entry, looked up): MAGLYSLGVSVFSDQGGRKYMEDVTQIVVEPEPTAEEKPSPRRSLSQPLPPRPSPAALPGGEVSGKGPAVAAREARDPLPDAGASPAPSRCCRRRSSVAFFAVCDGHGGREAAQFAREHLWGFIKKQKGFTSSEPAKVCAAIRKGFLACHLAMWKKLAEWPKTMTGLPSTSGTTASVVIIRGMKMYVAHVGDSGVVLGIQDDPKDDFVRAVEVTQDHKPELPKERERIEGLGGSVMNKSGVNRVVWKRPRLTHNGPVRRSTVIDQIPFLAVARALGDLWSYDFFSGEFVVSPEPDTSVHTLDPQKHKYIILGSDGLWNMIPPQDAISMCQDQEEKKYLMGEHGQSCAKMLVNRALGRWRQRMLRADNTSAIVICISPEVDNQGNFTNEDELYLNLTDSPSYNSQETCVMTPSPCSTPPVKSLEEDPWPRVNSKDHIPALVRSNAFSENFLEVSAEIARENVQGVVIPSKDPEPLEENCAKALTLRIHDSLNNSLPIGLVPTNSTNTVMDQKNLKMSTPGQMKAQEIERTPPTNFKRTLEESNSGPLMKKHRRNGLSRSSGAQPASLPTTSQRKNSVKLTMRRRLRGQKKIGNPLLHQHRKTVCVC
Summary of the method: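 10 nM WIP1 + cpd, 1 h RT; + 2 uM VEPPL-pS-QETFS, 5 min RT; stop 0.5% formic acid; labelled product standard 1 uM; RapidFire MS. Buffer 50 mM Tris pH 7.5, 30 mM MgCl2, 1 mM TCEP.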

[5] = molecular target: Protein phosphatase 1D (Homo sapiens) (UniProt O15297); assay: Rhodamine-PBP qHTS Assay for Modulators of WT P53-Induced Phosphatase 1 (WIP1) (AID 1347425)
Summary of the method: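 5 nM WIP1 + 10 uM Rh-PBP, 50 mM Tris pH 7.5, 30 mM MgCl2, 1 mM TCEP, 0.1 mM EGTA, BSA; cpds pinned, 1 hr RT; + 10 uM phosphopeptide; fluorescence 1-min reads x 11 min; delta = f1 - f0.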

[6] = Primary qHTS for inhibitors of La Crosse Virus (LACV) - induced cell death in SH-SY5Y cells (AID 1508616);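 note: top concentration of the series differs between compounds; higher means more rescue of cells from virus-induced death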
Summary of the method: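 Readout was luminescence from ATPLite 1step added after a 6-day LACV infection (0.01 MOI) of SH-SY5Y cells that had received pin-transferred compound 24 hr after seeding.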

[7] = qHTS to identify inhibitors of the type 1 interferon - major histocompatibility complex class I in skeletal muscle: primary screen against the NCATS LOPAC collection (AID 1347405);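 note: lytic HiBiT luminescence reporting HLA-B protein level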
Summary of the method: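 Cells: C25cl48 human myoblasts, HiBiT-tagged HLA-B*08:01, stimulated with IFN-beta 4.0 ng/ml. Compounds are titrated 1:4.3 over 7 points from 46 uM final and incubated 24 hrs; endogenous MHC class I is quantified by HiBiT lytic luminescence.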

[8] = qHTS for inhibitors of adenylyl cyclases using a fission yeast platform: a pilot screen against the NCATS LOPAC library (AID 1347410)
Summary of the method: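 S. pombe CHP2027 (AC9-GNAS-PDE4D2) carrying PKA-repressed fbp1-GFP, incubated 18 h at 30C in EMM with LOPAC compounds at up to 57 uM. GFP gain-of-signal read by laser scanning cytometry; DMSO negative control.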

[9] = molecular target: Calcium and integrin-binding protein 1 (Homo sapiens) (UniProt Q99828); assay: Validation qHTS for Identification of Calcium Integrin Binding protein 1 (CIB1) Competitor (AID 1508618)
Chain of Calcium and integrin-binding protein 1 (Homo sapiens) (Q99828 whole entry, looked up): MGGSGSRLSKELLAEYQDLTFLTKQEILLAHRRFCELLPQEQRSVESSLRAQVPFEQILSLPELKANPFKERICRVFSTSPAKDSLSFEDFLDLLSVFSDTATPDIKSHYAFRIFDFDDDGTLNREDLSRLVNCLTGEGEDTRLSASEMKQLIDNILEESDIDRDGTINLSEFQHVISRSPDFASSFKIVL
Summary of the method: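 Displacement of FITC-alphaIIb peptide (100 nM) from CIB1-GST (1 uM) is monitored by polarization in quantitative HTS format; buffer carries 5 mM CaCl2 and 125 mM NaCl at pH 7.4, incubations are at room temperature.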

[10] = tested on: Zika virus NS2B-NS3 protease (unlinked complex); assay: Primary screen GU Rhodamine qHTS for Zika virus inhibitors: Unlinked NS2B-NS3 protease assay (AID 1347159); note: nearly all actives have a fitted effect of over 60% in size
Summary of the method: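 A qHTS format was used, with compound concentrations ranging up to 114 microM. Each compound was preincubated with 25 nM NS2B-NS3 protease, and the substrate was then added at 1.5 microM. Curves were fitted with a 4-parameter Hill model.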

[11] = Confirmatory screen NINDS Rhodamine qHTS for Zika virus inhibitors (AID 1347161); note: nearly all actives have a fitted effect of over 60% in size; note: potency is the fitted concentration of half-maximal effect
Summary of the method: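 Aprotinin served as in-plate control. Conditions: 25 nM linked NS2B-NS3, pH 8.0 Tris buffer, titrated compounds, 15 min preincubation and 15 min reaction with 1.5 microM Rhod110 substrate at room temperature.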

[12] = molecular target: Lysine-specific demethylase 5B (Homo sapiens) (UniProt Q9UGL1); assay: Optimization screen for KDM5B Histone Demethylases FDH coupled qHTS against the LOPAC library (AID 1347166)
Chain of Lysine-specific demethylase 5B (Homo sapiens) (Q9UGL1 whole entry, looked up): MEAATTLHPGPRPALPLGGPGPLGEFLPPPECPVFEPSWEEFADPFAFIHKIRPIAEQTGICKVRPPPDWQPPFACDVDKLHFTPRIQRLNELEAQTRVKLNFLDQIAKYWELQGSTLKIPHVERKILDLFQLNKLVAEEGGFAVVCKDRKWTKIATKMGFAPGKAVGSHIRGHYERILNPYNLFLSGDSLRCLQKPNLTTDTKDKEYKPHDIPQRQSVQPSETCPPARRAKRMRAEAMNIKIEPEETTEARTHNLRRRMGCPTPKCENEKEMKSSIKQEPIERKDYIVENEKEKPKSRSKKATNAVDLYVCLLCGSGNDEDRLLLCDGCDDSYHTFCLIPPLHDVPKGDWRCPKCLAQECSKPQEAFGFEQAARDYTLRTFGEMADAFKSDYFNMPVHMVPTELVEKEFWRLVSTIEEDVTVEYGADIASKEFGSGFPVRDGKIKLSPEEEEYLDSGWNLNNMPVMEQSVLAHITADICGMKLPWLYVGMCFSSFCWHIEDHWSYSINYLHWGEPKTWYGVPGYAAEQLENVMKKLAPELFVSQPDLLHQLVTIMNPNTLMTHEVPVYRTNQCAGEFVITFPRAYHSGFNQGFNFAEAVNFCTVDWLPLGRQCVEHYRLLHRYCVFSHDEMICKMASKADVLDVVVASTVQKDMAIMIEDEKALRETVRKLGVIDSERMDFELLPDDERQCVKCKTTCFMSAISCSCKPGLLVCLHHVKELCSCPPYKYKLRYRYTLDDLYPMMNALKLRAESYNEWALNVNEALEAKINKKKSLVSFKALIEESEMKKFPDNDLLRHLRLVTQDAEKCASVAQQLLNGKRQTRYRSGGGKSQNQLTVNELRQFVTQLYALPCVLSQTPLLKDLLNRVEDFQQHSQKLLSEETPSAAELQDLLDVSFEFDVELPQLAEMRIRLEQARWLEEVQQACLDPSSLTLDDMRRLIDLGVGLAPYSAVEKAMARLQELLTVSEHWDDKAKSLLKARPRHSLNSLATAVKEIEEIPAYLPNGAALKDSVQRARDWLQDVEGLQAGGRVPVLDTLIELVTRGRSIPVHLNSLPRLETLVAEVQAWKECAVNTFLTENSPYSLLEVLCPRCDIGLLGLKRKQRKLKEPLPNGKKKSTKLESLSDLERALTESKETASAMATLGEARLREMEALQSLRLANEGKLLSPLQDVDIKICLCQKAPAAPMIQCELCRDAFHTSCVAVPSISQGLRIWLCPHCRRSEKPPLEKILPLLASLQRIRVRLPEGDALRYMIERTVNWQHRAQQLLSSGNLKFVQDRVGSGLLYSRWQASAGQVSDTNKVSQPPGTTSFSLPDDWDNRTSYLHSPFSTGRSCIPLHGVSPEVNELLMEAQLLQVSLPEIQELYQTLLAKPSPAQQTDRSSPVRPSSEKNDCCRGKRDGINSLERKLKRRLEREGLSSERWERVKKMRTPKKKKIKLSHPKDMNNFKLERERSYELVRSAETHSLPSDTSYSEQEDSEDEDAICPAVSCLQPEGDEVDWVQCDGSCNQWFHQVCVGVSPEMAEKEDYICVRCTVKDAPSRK
Summary of the method: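 KDM5BDeltaAP (200nM final) preincubated 10 min with compound, then 12.5uM H3K4Me3, 25uM a-ketoglutarate, ascorbate, Fe(II), NAD+ and FDH added; 50mM HEPES pH 7.5, 0.01% Tween-20. NADH fluorescence (340/450 nm) change over 30 min, room temperature.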

[13] = Vero cells viability qHTS for Zika virus inhibitors (AID 1347167)
Summary of the method: (§1)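 Compounds were tested in concentration series on cells grown in DMEM containing 4% FBS. After 24 to 48 hours, cellular ATP was measured by luminescence with CellTiter Glo.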

[14] = Validation qHTS assay for inhibitors of Activation Induced Cytidine Deaminase (AID): UDG Counterscreen signal (AID 1347427)
Summary of the method: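 Counterscreen read of UDG activity (2 U/mL, 4/3x) in the FRET deamination format with AID (1 uM, 4/3x), DJC20/DJC23 substrates (250 nM, 4x), 4 h at room temperature. NaOH stop, fluorescence at 560 ex/665 em.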

[15] = molecular target: Single-stranded DNA cytosine deaminase (Homo sapiens) (UniProt Q9GZX7); assay: Validation qHTS assay for inhibitors of Activation Induced Cytidine Deaminase (AID): AID signal (AID 1347429)
Chain of Single-stranded DNA cytosine deaminase (Homo sapiens) (Q9GZX7 whole entry, looked up): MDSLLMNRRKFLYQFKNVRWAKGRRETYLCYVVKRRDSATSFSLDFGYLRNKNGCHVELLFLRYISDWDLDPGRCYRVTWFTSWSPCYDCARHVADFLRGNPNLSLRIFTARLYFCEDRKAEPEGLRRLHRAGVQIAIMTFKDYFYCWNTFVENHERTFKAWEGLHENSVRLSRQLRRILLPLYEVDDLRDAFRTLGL
Summary of the method: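 In this coupled qHTS, AID deaminates a FRET-labelled ssDNA substrate in the presence of UDG over 4 hr at room temperature. Compounds span up to 114 uM final.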

[16] = molecular target: Calcium and integrin-binding protein 1 (Homo sapiens) (UniProt Q99828); assay: Confirmatory qHTS for Identification of Calcium Integrin Binding Protein 1 (CIB1) Competitor (AID 1508617); note: nearly all actives have a fitted effect of over 65% in size
Summary of the method: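 Confirmatory qHTS measures displacement of a FITC-alphaIIb peptide (100 nM) from CIB1-GST (1 uM) by fluorescence polarization. Calcium-containing HEPES buffer, pH 7.4; two 15 min room-temperature incubations.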

[17] = HepG2 cells viability qHTS for Zika virus inhibitors (AID 1347168)
Summary of the method: as §1

[18] = tested on: Zika virus NS2B-NS3 protease (linked); assay: 384 well plate NINDS AMC confirmatory qHTS for Zika virus inhibitors (AID 1347163); note: nearly all actives have a fitted effect of over 50% in size; note: potency is the fitted concentration of half-maximal effect
Summary of the method: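 Linked protease 5/30/60 nM final; cpds up to 1 mM final, ~15 min preinc. Substrate Ac-VKTGKR-AMC 30 microM final. RT, dark, 25 min; FI ex 355/em 460; normalized to no-enzyme/no-inhibitor ctrls.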

[19] = tested on: Zika virus NS2B-NS3 protease (linked construct); assay: 384 well plate NINDS Rhodamine confirmatory qHTS for Zika virus inhibitors (AID 1347164);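 note: fluorescence from protease cleavage of Ac-LKRR-rhodamine 110 substrate; nearly all actives have a fitted effect of over 65% in size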; note: potency is the fitted concentration of half-maximal effect
Summary of the method: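 Linked NS2B-NS3 protease (final 5, 30 or 60 nM) preincubated ~15 minutes with compounds, then 10 microM Ac-LKRR-Rhodamine 110 added. Fluorescence (485/538 nm) read after 25 minutes at room temperature, normalized to no-enzyme and no-inhibitor controls.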

## CCC(C)n1ncn(-c2ccc(N3CCN(c4ccc(OC[C@H]5CO[C@](Cn6cncn6)(c6ccc(Cl)cc6Cl)O5)cc4)CC3)cc2)c1=O (stereo partly specified)
[1]
  Potency: inactive
[2]
  outcome: inactive
[3]
  Potency: inactive
[4]
  Potency: inactive
[5]
  outcome: inactive
[6]
  outcome: inactive

## COc1ccccc1[C@H](c1cccc2ccccc12)[C@@](C)(C#N)C(=O)N1CCC(c2cccc(C(F)(F)F)c2)CC1
[1]
  Potency: inactive
[3]
  Potency: inactive

## O=C(Nc1ccc(F)c(C(F)(F)F)c1)Nc1nnc(-c2ccncc2)s1
[1]
  Potency: 2.82 µM (active)
[3]
  Potency: inactive

## Cc1csc(NC(=O)c2sc3nc4c(c(C(F)(F)F)c3c2N)CCC4)n1
[1]
  Potency: inactive

## CCc1cncnc1N1CCN(Cc2nc3ccc(C(F)(F)F)cc3[nH]2)CC1
[1]
  Potency: inactive
[7]
  Potency: inactive
[8]
  outcome: inactive
[3]
  Potency: inactive
[9]
  Potency: inactive

## O=C(Nc1cccnc1)N1CCC(Cc2cccc(Oc3ccc(C(F)(F)F)cn3)c2)CC1
[1]
  Potency: inactive

## CN(C)c1ccc(C2Nc3ccc4ccccc4c3C3=C2C(=O)CC(C)(C)C3)cc1Br (stereo unspecified)
[1]
  Potency: inactive
[3]
  Potency: inactive

## CN(C)c1ccc(Nc2nc(N)n(C(=O)c3c(F)cccc3F)n2)cc1
[10]
  Potency: inactive
[1]
  Potency: inactive
[3]
  Potency: 16.5 µM (active)

## CCCS(=O)(=O)Nc1ccc(F)c(C(=O)c2c[nH]c3ncc(-c4ccc(Cl)cc4)cc23)c1F
[1]
  Potency: inactive

## Cc1n[nH]c(C)c1Cc1sc2c(c1C(=O)N1C[C@H](O)CO1)c(=O)n(C)c(=O)n2CC(C)C
[1]
  Potency: inactive
[3]
  Potency: inactive

## CN1CCN(CCCN2c3ccccc3Sc3ccc(C(F)(F)F)cc32)CC1
[11]
  Potency: inactive
[12]
  outcome: inactive
[13]
  outcome: inactive
[7]
  Potency: inactive
[8]
  outcome: inactive
[3]
  Potency: inactive
[4]
  Potency: inactive
[5]
  outcome: inactive
[14]
  outcome: inactive
[15]
  Potency: inactive
[6]
  outcome: inactive

## Cn1cnc2c(F)c(Nc3ccc(Br)cc3Cl)c(C(=O)NOCCO)cc21
[1]
  Potency: inactive
[3]
  Potency: inactive
[4]
  Potency: inactive
[5]
  outcome: inactive
[6]
  outcome: inactive

## Clc1ccc(Nc2nnc(Cc3ccncc3)c3ccccc23)cc1
[1]
  Potency: inactive
[3]
  Potency: inactive
[4]
  Potency: inactive
[5]
  outcome: inactive
[6]
  outcome: inactive

## CNC(=O)c1ccc(C)c(-n2c(C)cc(OCc3ccc(F)cc3F)c(Br)c2=O)c1
[1]
  Potency: inactive
[3]
  Potency: inactive

## Cn1cc(-c2ccc3nnc(C(F)(F)c4ccc5ncccc5c4)n3n2)cn1
[1]
  Potency: inactive
[3]
  Potency: inactive

## O=C1CCCC2=C1C(c1[nH]ncc1Cl)N=C(Nc1nc3ccccc3o1)N2 (stereo unspecified)
[1]
  Potency: inactive
[3]
  Potency: inactive
[16]
  Potency: inactive

## CC(C[N+](C)(C)C)OC(N)=O (stereo unspecified)
[12]
  outcome: inactive
[7]
  Potency: inactive
[2]
  outcome: inactive
[8]
  outcome: inactive
[3]
  Potency: inactive
[4]
  Potency: inactive
[5]
  outcome: inactive
[14]
  outcome: inactive
[15]
  Potency: inactive
[6]
  outcome: inactive
[9]
  Potency: inactive

## NS(=O)(=O)c1cc2c(cc1Cl)NC=NS2(=O)=O
[12]
  outcome: inactive
[7]
  Potency: inactive
[2]
  outcome: inactive
[8]
  outcome: inactive
[3]
  Potency: inactive
[4]
  Potency: inactive
[5]
  outcome: inactive
[14]
  outcome: inactive
[15]
  Potency: inactive
[6]
  outcome: inactive
[9]
  Potency: inactive

## COCC(=O)NCC=Cc1ccc2ncnc(Nc3ccc(Oc4ccc(C)nc4)c(C)c3)c2c1
[11]
  Potency: inactive
[13]
  outcome: inactive
[17]
  outcome: inactive

## CC(C)c1onc(-c2c(Cl)cccc2Cl)c1COc1ccc(/C=C/c2cccc(C(=O)O)c2)c(Cl)c1
[11]
  Potency: 2.47 µM (active)
[18]
  Potency: inactive
[19]
  Potency: inactive
[17]
  outcome: inactive
[3]
  Potency: inactive

## O=c1[nH]c(-c2ccc(C(F)(F)F)cc2)nc2c1CSCC2
[1]
  Potency: inactive
[3]
  Potency: inactive

## COc1ccccc1-c1cccc(-c2c(O)c3cc(C#N)c(Cl)cc3[nH]c2=O)c1
[11]
  Potency: 27.8 µM (active)
[18]
  Potency: 50.1 µM (active)
[19]
  Potency: 7.08 µM (active)
[13]
  outcome: inactive
[17]
  outcome: inactive
[3]
  Potency: inactive
